PubChem BioAssay (NCATS)
Results filed as inconclusive are left out. Where a call stands in place of a potency, no number is given. Unmarked numbers belong to inactive results. The source made the active and inactive calls. Unless noted, calls come from the whole dose curve; as a rule, active = well fitted curve in the direction sought with a large enough effect; inconclusive = small, poorly fitted or top-dose-only effect, or another doubt; inactive = no such curve, though single readings can be large; an effect the other way counts as inactive or inconclusive.

Columns and labels:
[1] = qHTS to identify inhibitors of the type 1 interferon - major histocompatibility complex class I in skeletal muscle: primary screen against the NCATS Pharmaceutical Collection (AID 1347407);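 note: luminescence of HiBiT knocked into endogenous HLA-B as interferon-induced MHC class I level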
Outline: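 A qHTS format is used: 8-point, 1:5 compound series with 46 uM top final concentration, applied alongside 4 ng/ml IFN-beta to HLA-B*08:01-HiBiT knock-in myoblasts. Luminescence is measured after 24 h treatment.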

[2] = molecular target: Protein phosphatase 1D (Homo sapiens) (UniProt O15297); assay: RapidFire Mass Spectrometry qHTS Assay for Modulators of WT P53-Induced Phosphatase 1 (WIP1) (AID 1347424);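 note: amount of dephosphorylated VEPPL-S-QETFS peptide product formed by WIP1; series mostly up to about 63 µM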
Chain of Protein phosphatase 1D (Homo sapiens) (O15297 whole entry, looked up): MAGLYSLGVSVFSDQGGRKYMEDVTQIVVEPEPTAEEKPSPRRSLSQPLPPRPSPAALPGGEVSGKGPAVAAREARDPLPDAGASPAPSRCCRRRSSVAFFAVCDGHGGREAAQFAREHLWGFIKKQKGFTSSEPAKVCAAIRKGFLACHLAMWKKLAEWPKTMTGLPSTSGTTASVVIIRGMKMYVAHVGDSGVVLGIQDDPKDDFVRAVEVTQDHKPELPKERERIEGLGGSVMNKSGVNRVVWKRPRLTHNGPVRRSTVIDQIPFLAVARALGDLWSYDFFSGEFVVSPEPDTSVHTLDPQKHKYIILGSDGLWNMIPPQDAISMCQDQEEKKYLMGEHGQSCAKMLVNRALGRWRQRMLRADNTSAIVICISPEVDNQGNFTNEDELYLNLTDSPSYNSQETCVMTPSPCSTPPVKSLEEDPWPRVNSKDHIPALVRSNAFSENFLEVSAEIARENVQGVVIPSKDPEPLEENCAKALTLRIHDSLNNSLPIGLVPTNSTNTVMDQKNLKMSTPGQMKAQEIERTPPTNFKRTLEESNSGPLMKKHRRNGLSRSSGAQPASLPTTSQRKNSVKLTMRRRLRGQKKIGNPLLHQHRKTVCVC
Outline: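 10 nM WIP1 + cpd, 1 h RT; + 2 uM VEPPL-pS-QETFS, 5 min RT; stop 0.5% formic acid; labelled product standard 1 uM; RapidFire MS. Buffer 50 mM Tris pH 7.5, 30 mM MgCl2, 1 mM TCEP.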

[3] = molecular target: Protein phosphatase 1D (Homo sapiens) (UniProt O15297); assay: Rhodamine-PBP qHTS Assay for Modulators of WT P53-Induced Phosphatase 1 (WIP1) (AID 1347425)
Outline: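 WIP1 (5 nM final) was preincubated with compound for 1 hour at room temperature. It then dephosphorylated 10 uM VEPPL-pS-QETFS peptide in Tris-HCl pH 7.5 with 30 mM MgCl2. Released Pi was detected by 10 uM Rh-PBP fluorescence (ex 525/em 598 nm) read at 1-min intervals for 11 min, as delta f1 - f0.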

[4] = Primary qHTS for inhibitors of La Crosse Virus (LACV) - induced cell death in SH-SY5Y cells (AID 1508616);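 note: top concentration of the series differs between compounds; higher means more rescue of cells from virus-induced death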
Outline: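 SH-SY5Y cells (6000/well) plated 24 h, then given compounds by pin transfer and LACV at 0.01 MOI for 6 days at 37C. Viability measured by ATPLite luminescence, normalized to infected DMSO and uninfected DMSO.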

[5] = molecular target: Calcium and integrin-binding protein 1 (Homo sapiens) (UniProt Q99828); assay: Primary qHTS for Identification of Calcium Integrin Binding Protein 1 (CIB1) Competitor (AID 1508620);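 note: GST tagged CIB1 binding a fluorescein labelled alphaIIb integrin peptide tracer; top concentration of the series differs between compounds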
Chain of Calcium and integrin-binding protein 1 (Homo sapiens) (Q99828 whole entry, looked up): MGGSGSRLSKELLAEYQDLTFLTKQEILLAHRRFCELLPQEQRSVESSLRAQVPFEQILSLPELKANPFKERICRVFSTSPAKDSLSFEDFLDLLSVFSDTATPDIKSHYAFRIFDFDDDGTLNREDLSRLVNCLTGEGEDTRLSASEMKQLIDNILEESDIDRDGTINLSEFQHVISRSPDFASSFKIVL
Outline: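 CIB1-GST (1 uM final) and compound incubated 15 min at room temperature before adding FITC-alphaIIb peptide tracer (100 nM final). Competition for binding read by fluorescence polarization (ex 480, em 540) after another 15 min at room temperature.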

[6] = Counterscreen qHTS for small molecule stabilizers of the endoplasmic reticulum resident proteome: GLuc-NoTag assay (AID 1508627);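 note: SH-SY5Y cells given compound then 100 nM thapsigargin to empty ER calcium; series mostly up to about 76 µM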
Outline: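 Luminescence of Gaussia luciferase secreted into the medium (coelenterazine, 0.07x final, unlysed cells) was the read-out. Human SH-SY5Y neuroblastoma cells constitutively secreting untagged GLuc received compound for 19 h, then 100 nM thapsigargin for 4 h.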

[7] = Confirmatory qHTS for small molecule stabilizers of the endoplasmic reticulum resident proteome: Secreted ER Calcium Modulated Protein (SERCaMP) assay (AID 1508628); note: series mostly up to about 76 µM; nearly all actives have a fitted effect of over 40% in size
Outline: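 SH-SY5Y cells stably expressing GLuc-SERCaMP, treated 16 h with compound (primary 1.53, 7.67, 38.3 uM; confirmation 11 concentrations, up to 76.6 uM), then 100 nM thapsigargin for 4 h. Secreted Gaussia luciferase in medium read by coelenterazine luminescence.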

[8] = Primary qHTS for small molecule stabilizers of the endoplasmic reticulum resident proteome: Secreted ER Calcium Modulated Protein (SERCaMP) assay (AID 1508630)
Outline: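 GLuc-SERCaMP-expressing SH-SY5Y cells, pretreated 16 h with compound, are challenged with thapsigargin to empty ER calcium stores; after 4 h, coelenterazine is added directly to the medium and luminescence is imaged.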

[9] = A High-Content qHTS Against Drug Library for the Identification of Small Molecules that Inhibit DYT1 Early Onset Primary Dystonia-Associated Cell Pathology (AID 1645839; calls by dose curve; note: series mostly up to about 46 µM)
Outline: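 In this high-content image screen, delE TorsinA mislocalization in inducible Flp-In 293 cells is scored as %pathology, with cell count serving as the counterscreen. Compound exposure lasts 48 h under tetracycline induction in reduced-serum medium.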

[10] = molecular target: Cytochrome P450 2D6 (Homo sapiens) (UniProt P10635); assay: Cytochrome P450 family 2 subfamily D member 6 (CYP2D6) small molecule antagonists: luciferase biochemical (cell-free) qHTS assay (AID 1645840; active = well fitted curve in the direction sought with a large enough effect in the repeat runs; an effect the other way counts as inactive or inconclusive; note: nearly all actives have a fitted effect of over 55% in size; note: potency is the fitted concentration of half-maximal effect)
Chain of Cytochrome P450 2D6 (Homo sapiens) (P10635 whole entry, looked up): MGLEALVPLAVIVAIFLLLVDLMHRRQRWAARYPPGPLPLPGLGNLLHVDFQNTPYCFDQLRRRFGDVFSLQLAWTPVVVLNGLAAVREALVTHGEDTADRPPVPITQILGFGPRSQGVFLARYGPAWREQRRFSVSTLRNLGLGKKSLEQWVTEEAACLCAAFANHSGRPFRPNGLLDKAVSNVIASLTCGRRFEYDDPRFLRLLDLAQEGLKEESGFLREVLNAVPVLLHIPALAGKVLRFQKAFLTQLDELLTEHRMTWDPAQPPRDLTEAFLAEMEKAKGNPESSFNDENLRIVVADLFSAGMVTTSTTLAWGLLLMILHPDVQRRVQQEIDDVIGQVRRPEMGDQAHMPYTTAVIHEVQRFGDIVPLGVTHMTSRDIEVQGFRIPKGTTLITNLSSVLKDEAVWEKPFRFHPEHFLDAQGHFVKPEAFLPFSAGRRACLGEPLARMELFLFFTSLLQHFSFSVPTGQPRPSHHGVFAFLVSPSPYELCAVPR
Outline: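 P450-Glo luminescent screen: recombinant CYP2D6 enzyme–proluciferin substrate mix preincubated with compound 10 min at room temperature, then NADPH regeneration added for 1 h at room temperature. Detection reagent added for 20 min; luciferin light read as relative luminescence units.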

[11] = molecular target: Cytochrome P450 2C9 (Homo sapiens) (UniProt P11712); assay: Cytochrome P450 family 2 subfamily C member 9 (CYP2C9) small molecule antagonists: luciferase biochemical (cell-free) qHTS assay (AID 1645842; active = well fitted curve in the direction sought with a large enough effect in the repeat runs; an effect the other way counts as inactive or inconclusive; note: series mostly up to about 57 µM; nearly all actives have a fitted effect of over 55% in size)
Chain of Cytochrome P450 2C9 (Homo sapiens) (P11712 whole entry, looked up): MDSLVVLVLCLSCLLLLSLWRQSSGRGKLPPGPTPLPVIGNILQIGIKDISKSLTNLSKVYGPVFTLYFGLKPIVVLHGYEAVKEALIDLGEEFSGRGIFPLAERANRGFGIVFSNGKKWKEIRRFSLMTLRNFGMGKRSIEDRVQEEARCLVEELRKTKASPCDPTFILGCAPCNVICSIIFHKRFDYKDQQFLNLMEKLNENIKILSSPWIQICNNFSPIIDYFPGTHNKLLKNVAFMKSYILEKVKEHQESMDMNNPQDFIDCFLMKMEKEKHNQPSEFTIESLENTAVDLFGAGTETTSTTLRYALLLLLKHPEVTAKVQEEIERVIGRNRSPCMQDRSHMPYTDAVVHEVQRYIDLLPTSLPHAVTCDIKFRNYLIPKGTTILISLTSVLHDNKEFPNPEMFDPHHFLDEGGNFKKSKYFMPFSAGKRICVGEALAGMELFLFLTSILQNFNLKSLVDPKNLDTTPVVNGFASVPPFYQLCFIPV
Outline: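 Luminescence, after 20 min with luciferin detection reagent, reflected CYP2C9 turnover during a 1 h NADPH-driven reaction at 37C. Enzyme-substrate mix contained 0.4% bovine serum albumin and was preincubated with compound 10 min at room temperature.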

[12] = molecular target: Calcium and integrin-binding protein 1 (Homo sapiens) (UniProt Q99828); assay: Confirmatory qHTS for Identification of Calcium Integrin Binding Protein 1 (CIB1) Competitor (AID 1508617); note: nearly all actives have a fitted effect of over 65% in size
Outline: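 FP competition: CIB1-GST (1 uM final) in 5 mM HEPES pH 7.4, 125 mM NaCl, 5 mM CaCl2, 0.01% Tween20 preincubated 15 min RT with compounds (up to 114 uM), then FITC-alphaIIb peptide (100 nM), 15 min RT; Ex 480/Em 540.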

[13] = qHTS to identify inhibitors of the type 1 interferon - major histocompatibility complex class I in skeletal muscle: primary screen against the NCATS Mechanism Interrogation Plate v5.0 (MIPE) Libary (AID 1347411); note: nearly all actives have a fitted effect of over 65% in size
Outline: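 Immortalized human myoblasts (C25cl48) with HiBit knocked into endogenous HLA-B*08:01 were stimulated with 4 ng/ml IFN-beta and given compounds in 11-point 1:3 titration from 46 uM. After 24 h at 37 C, lytic HiBiT luminescence was read.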

[14] = Cell Viability qHTS for small molecule stabilizers of the endoplasmic reticulum resident proteome (AID 1508629); details: cell viability counter-screen, 100 nM thapsigargin for final 4 h;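 note: human SH-SY5Y neuroblastoma cells carrying the GLuc-SERCaMP reporter; compound exposure about 46 h in total before the viability read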

Structure (SMILES)	outcome [1]	outcome [2]	outcome [3]	outcome [4]	outcome [5]	outcome [6]	Potency [7]	outcome [8]	Potency [9]	Potency [10]	Potency [11]	outcome [12]	outcome [13]	max response [14] [%]
Cc1ccc2c(c1)c1c3n2CCNC3CCC1 (stereo not given)	inactive	inactive	inactive	inactive	inactive	inactive	inactive	inactive	–	–	–	–	–	–
Cc1cccc(C(=O)O)c1O	inactive	inactive	inactive	inactive	inactive	–	–	inactive	inactive	inactive	inactive	–	–	–
CCCCCC(N)=O	inactive	inactive	inactive	inactive	inactive	–	–	inactive	inactive	inactive	inactive	–	–	–
O=C(O)Cc1ccc(CCNS(=O)(=O)c2ccc(Cl)cc2)cc1	inactive	inactive	inactive	inactive	–	–	–	–	inactive	inactive	–	inactive	–	–
CN/C(=C\[N+](=O)[O-])NCCSCc1csc(CN(C)C)n1	inactive	inactive	inactive	inactive	inactive	–	–	inactive	inactive	inactive	inactive	–	–	–
O=C(CN1CCNCC1)NC1CCCCC1	inactive	inactive	inactive	inactive	inactive	–	–	inactive	inactive	inactive	inactive	–	–	–
CC(C)=CCC/C(C)=C/CO	inactive	inactive	inactive	inactive	inactive	–	–	inactive	inactive	–	–	–	–	–
CC(=O)OCC(COC(C)=O)OC(C)=O	inactive	inactive	inactive	inactive	inactive	–	–	inactive	inactive	inactive	inactive	–	–	–
CC(=O)OCC(=O)[C@@]1(O)CC[C@H]2[C@@H]3CCC4=CC(=O)C=C[C@]4(C)[C@@]3(F)[C@@H](O)C[C@@]21C	inactive	inactive	inactive	inactive	inactive	–	–	inactive	inactive	inactive	inactive	–	–	–
CCN(CC)CCOC(=O)C(c1ccccc1)c1ccccc1	inactive	inactive	inactive	inactive	inactive	–	–	inactive	inactive	1950 nM (active)	–	–	–	–
C[C@@H]1CCC[C@H](C)N1	inactive	inactive	inactive	inactive	inactive	–	–	inactive	inactive	inactive	inactive	–	–	–
O=C(O)CNC(=O)c1ccccc1I	inactive	inactive	inactive	inactive	inactive	–	–	inactive	inactive	inactive	inactive	–	–	–
NC(=O)c1ccc([N+](=O)[O-])cc1Cl	inactive	inactive	inactive	inactive	inactive	–	–	inactive	inactive	inactive	inactive	–	–	–
CCOC(=O)[C@H](CCc1ccccc1)N[C@@H](C)C(=O)N1CCC[C@H]1C(=O)O	inactive	inactive	inactive	inactive	inactive	–	–	–	inactive	inactive	inactive	–	inactive	–
COc1ccc(C(=O)N2CCN(CC(=O)N3CCOCC3)CC2)cc1	inactive	inactive	inactive	inactive	inactive	inactive	inactive	–	inactive	inactive	inactive	–	–	17.3
Cc1ccsc1/C=C/C1=NCCCN1C	inactive	inactive	inactive	inactive	inactive	–	–	inactive	inactive	–	–	–	–	–
O=c1[nH]cnc2nc[nH]c12	inactive	inactive	inactive	inactive	inactive	–	–	inactive	inactive	inactive	inactive	–	–	–
Cc1ccsc1C(=CCCN1CCC[C@@H](C(=O)O)C1)c1sccc1C	inactive	–	inactive	inactive	inactive	–	–	–	inactive	inactive	inactive	–	inactive	–
OCCN1C[C@H](O)[C@@H](O)[C@H](O)[C@H]1CO	inactive	inactive	inactive	inactive	inactive	–	–	inactive	inactive	inactive	inactive	–	inactive	–
COc1ccccc1OC(=O)Oc1ccccc1OC	inactive	inactive	inactive	inactive	inactive	–	–	inactive	inactive	inactive	inactive	–	–	–
CCCCCOC(=O)Nc1nc(=O)n([C@@H]2O[C@H](C)[C@@H](O)[C@H]2O)cc1F	inactive	–	inactive	inactive	inactive	–	–	–	inactive	inactive	inactive	–	inactive	–
CC(=O)N(CC(O)CN(C(C)=O)c1c(I)c(C(=O)NCC(O)CO)c(I)c(C(=O)NCC(O)CO)c1I)c1c(I)c(C(=O)NCC(O)CO)c(I)c(C(=O)NCC(O)CO)c1I (stereo not given)	inactive	inactive	inactive	inactive	inactive	–	–	inactive	inactive	inactive	inactive	–	–	–
CCS(=O)(=O)CCn1c([N+](=O)[O-])cnc1C	inactive	inactive	inactive	inactive	inactive	–	–	inactive	inactive	–	–	–	–	–
Cc1ccc(S(=O)(=O)NC(=O)NC2CCCCC2)cc1	inactive	inactive	inactive	inactive	inactive	–	–	inactive	inactive	inactive	–	–	–	–
Cc1c(C(=O)NCCO)[n+](=O)c2ccccc2n1[O-]	inactive	inactive	inactive	inactive	inactive	–	–	inactive	inactive	inactive	inactive	–	–	–
